Measured values taken from publication PMC5540273 (PLoS ONE, 2017).

Legend:
Settings in all cases: concentration: 1 μM,replicates: in singlicate; n = 1
RIOK1 = tested on: RIOK1
RIOK2 = tested on: RIOK2
RIOK3 = tested on: RIOK3
RIPK1 = tested on: RIPK1
RIPK2 = tested on: RIPK2
RIPK4 = tested on: RIPK4
RIPK5 = tested on: RIPK5
ROCK1 = tested on: ROCK1
ROCK2 = tested on: ROCK2
ROS1 = tested on: ROS1
[1] = tested on: RPS6KA4(Kin.Dom.1-N-terminal)
[2] = tested on: RPS6KA4(Kin.Dom.2-C-terminal)
[3] = tested on: RPS6KA5(Kin.Dom.1-N-terminal)
[4] = tested on: RPS6KA5(Kin.Dom.2-C-terminal)
[5] = tested on: T1, RSK1(Kin.Dom.1-N-terminal)
T1 construct: gene RPS6KA1

[6] = tested on: T2, RSK1(Kin.Dom.2-C-terminal)
T2 construct: gene RPS6KA1

[7] = tested on: T3, RSK2(Kin.Dom.1-N-terminal)
T3 construct: gene RPS6KA3

[8] = tested on: T4, RSK2(Kin.Dom.2-C-terminal)
T4 construct: gene RPS6KA3

[9] = tested on: T5, RSK3(Kin.Dom.1-N-terminal)
T5 construct: gene RPS6KA2

[10] = tested on: T6, RSK3(Kin.Dom.2-C-terminal)
T6 construct: gene RPS6KA2
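Note: KINOMEscan kinase panel screen.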

SMILES: NC(=O)c1cc(-c2ccccc2)cc2c(C3CCNCC3)c[nH]c12 [GSK301362]
- %Inh (RIOK1): 79%
- %Inh (RIOK2): 20%
- %Inh (RIOK3): 64%
- %Inh (RIPK1): 0%
- %Inh (RIPK2): 7%
- %Inh (RIPK4): 19%
- %Inh (RIPK5): 0%
- %Inh (ROCK1): 40%
- %Inh (ROCK2): 19%
- %Inh (ROS1): 23%
- %Inh [1]: 16%
- %Inh [2]: 0%
- %Inh [3]: 12%
- %Inh [4]: 4%
- %Inh [5]: 8%
- %Inh [6]: 0%
- %Inh [7]: 0%
- %Inh [8]: 54%
- %Inh [9]: 27%
- %Inh [10]: 0%

SMILES: CC(C)N1C(=O)Cc2cc(Nc3ncc(C(F)(F)F)c(NCc4cccc(S(C)(=O)=O)c4)n3)ccc21
- %Inh (RIOK1): 46%
- %Inh (RIOK2): 21%
- %Inh (RIOK3): 88%
- %Inh (RIPK1): 0%
- %Inh (RIPK2): 4%
- %Inh (RIPK4): 42%
- %Inh (RIPK5): 43%
- %Inh (ROCK1): 3%
- %Inh (ROCK2): 0%
- %Inh (ROS1): 59%
- %Inh [1]: 0%
- %Inh [2]: 24%
- %Inh [3]: 0%
- %Inh [4]: 22%
- %Inh [5]: 21%
- %Inh [6]: 19%
- %Inh [7]: 56%
- %Inh [8]: 2%
- %Inh [9]: 39%
- %Inh [10]: 26%

SMILES: CN(C)CCOc1ccc(-c2cc(-c3c[nH]nc3-c3ccccn3)ccn2)cc1 [GW835314]
- %Inh (RIOK1): 0%
- %Inh (RIOK2): 2%
- %Inh (RIOK3): 8%
- %Inh (RIPK1): 0%
- %Inh (RIPK2): 78%
- %Inh (RIPK4): 16%
- %Inh (RIPK5): 14%
- %Inh (ROCK1): 9%
- %Inh (ROCK2): 18%
- %Inh (ROS1): 21%
- %Inh [1]: 0%
- %Inh [2]: 17%
- %Inh [3]: 8%
- %Inh [4]: 1%
- %Inh [5]: 0%
- %Inh [6]: 40%
- %Inh [7]: 21%
- %Inh [8]: 16%
- %Inh [9]: 84%
- %Inh [10]: 10%

SMILES: CN(C)CC(O)COc1ccc(Nc2nccc(-c3cnn4nc(N5CCOCC5)ccc34)n2)cc1 (stereo not drawn) [GW767488]
- %Inh (RIOK1): 96.6%
- %Inh (RIOK2): 98.2%
- %Inh (RIOK3): 98.2%
- %Inh (RIPK1): 46%
- %Inh (RIPK2): 0%
- %Inh (RIPK4): 55%
- %Inh (RIPK5): 65%
- %Inh (ROCK1): 93.8%
- %Inh (ROCK2): 97.9%
- %Inh (ROS1): 48%
- %Inh [1]: 0%
- %Inh [2]: 53%
- %Inh [3]: 0%
- %Inh [4]: 0%
- %Inh [5]: 23%
- %Inh [6]: 49%
- %Inh [7]: 62%
- %Inh [8]: 1%
- %Inh [9]: 20%
- %Inh [10]: 37%

SMILES: Cl.Oc1cc(-c2nc(-c3ccccc3)[nH]c2-c2ccncc2)ccc1Cl [SB-386023]
- %Inh (RIOK1): 0%
- %Inh (RIOK2): 5%
- %Inh (RIOK3): 0%
- %Inh (RIPK1): 0%
- %Inh (RIPK2): 78%
- %Inh (RIPK4): 17%
- %Inh (RIPK5): 21%
- %Inh (ROCK1): 1%
- %Inh (ROCK2): 6%
- %Inh (ROS1): 19%
- %Inh [1]: 0%
- %Inh [2]: 13%
- %Inh [3]: 1%
- %Inh [4]: 0%
- %Inh [5]: 4%
- %Inh [6]: 23%
- %Inh [7]: 0%
- %Inh [8]: 0%
- %Inh [9]: 0%
- %Inh [10]: 0%

SMILES: Cl.Cl.NC[C@H](Cc1ccc(C(F)(F)F)cc1)NC(=O)c1cc(Br)c(-c2ccnc3[nH]ccc23)s1 [GSK1487252]
- %Inh (RIOK1): 35%
- %Inh (RIOK2): 0%
- %Inh (RIOK3): 12%
- %Inh (RIPK1): 0%
- %Inh (RIPK2): 0%
- %Inh (RIPK4): 19%
- %Inh (RIPK5): 0%
- %Inh (ROCK1): 98.2%
- %Inh (ROCK2): 99.5%
- %Inh (ROS1): 44%
- %Inh [1]: 41%
- %Inh [2]: 0%
- %Inh [3]: 72%
- %Inh [4]: 21%
- %Inh [5]: 20%
- %Inh [6]: 7%
- %Inh [7]: 56%
- %Inh [8]: 1%
- %Inh [9]: 37%
- %Inh [10]: 0%

SMILES: C[C@@H]1CCN(C(=O)CC#N)C[C@@H]1N(C)c1ncnc2[nH]ccc12
- %Inh (RIOK1): 0%
- %Inh (RIOK2): 0%
- %Inh (RIOK3): 37%
- %Inh (RIPK1): 0%
- %Inh (RIPK2): 0%
- %Inh (RIPK4): 0%
- %Inh (RIPK5): 0%
- %Inh (ROCK2): 46%
- %Inh (ROS1): 6%
- %Inh [2]: 0%
- %Inh [3]: 0%
- %Inh [4]: 0%
- %Inh [5]: 20%
- %Inh [6]: 0%
- %Inh [7]: 0%
- %Inh [8]: 0%
- %Inh [9]: 0%
- %Inh [10]: 100%

SMILES: CCN(CC)CCCCNc1ncc2cc(-c3c(Cl)cccc3Cl)c(NC(=O)NC(C)(C)C)nc2n1
- %Inh (RIOK1): 0%
- %Inh (RIOK2): 6%
- %Inh (RIOK3): 0%
- %Inh (RIPK1): 17%
- %Inh (RIPK2): 54%
- %Inh (RIPK4): 0%
- %Inh (RIPK5): 26%
- %Inh (ROCK1): 0%
- %Inh (ROCK2): 9%
- %Inh (ROS1): 43%
- %Inh [1]: 0%
- %Inh [2]: 16%
- %Inh [3]: 8%
- %Inh [4]: 0%
- %Inh [5]: 0%
- %Inh [6]: 13%
- %Inh [7]: 0%
- %Inh [8]: 0%
- %Inh [9]: 0%
- %Inh [10]: 14%

SMILES: C[C@@H](Oc1cc(-c2cnn(C3CCNCC3)c2)cnc1N)c1c(Cl)ccc(F)c1Cl
- %Inh (RIOK1): 39%
- %Inh (RIOK2): 0%
- %Inh (RIOK3): 50%
- %Inh (RIPK1): 6%
- %Inh (RIPK2): 32%
- %Inh (RIPK4): 34%
- %Inh (RIPK5): 80%
- %Inh (ROCK1): 5%
- %Inh (ROCK2): 20%
- %Inh [1]: 0%
- %Inh [2]: 3%
- %Inh [3]: 0%
- %Inh [4]: 0%
- %Inh [5]: 14%
- %Inh [6]: 17%
- %Inh [7]: 13%
- %Inh [8]: 0%
- %Inh [9]: 14%
- %Inh [10]: 20%

SMILES: O=C(NCCCN1CCOC1=O)c1cnc(NCc2cc(Cl)ccc2Cl)nc1NC1CCCC1
- %Inh (RIOK1): 0%
- %Inh (RIOK2): 0%
- %Inh (RIOK3): 6%
- %Inh (RIPK1): 1%
- %Inh (RIPK2): 0%
- %Inh (RIPK4): 11%
- %Inh (RIPK5): 0%
- %Inh (ROCK1): 0%
- %Inh (ROCK2): 0%
- %Inh (ROS1): 18%
- %Inh [1]: 10%
- %Inh [2]: 0%
- %Inh [3]: 15%
- %Inh [4]: 8%
- %Inh [5]: 8%
- %Inh [6]: 6%
- %Inh [7]: 2%
- %Inh [8]: 16%
- %Inh [9]: 67%
- %Inh [10]: 13%

SMILES: Nc1nc(Nc2ccccc2)cc(-c2ccc3c(N)n[nH]c3c2)n1 [GSK2225749]
- %Inh (RIOK1): 98.5%
- %Inh (RIOK2): 54%
- %Inh (RIOK3): 76%
- %Inh (RIPK1): 0%
- %Inh (RIPK2): 0%
- %Inh (RIPK4): 44%
- %Inh (RIPK5): 0%
- %Inh (ROCK2): 45%
- %Inh (ROS1): 0%
- %Inh [1]: 0%
- %Inh [2]: 51%
- %Inh [3]: 15%
- %Inh [4]: 17%
- %Inh [5]: 0%
- %Inh [6]: 0%
- %Inh [7]: 20%
- %Inh [8]: 22%
- %Inh [9]: 7%
- %Inh [10]: 4%

SMILES: C=CC(=O)Nc1cc2c(Nc3ccc(F)c(Cl)c3)ncnc2cc1OCCCN1CCOCC1 [GW781483]
- %Inh (RIOK1): 54%
- %Inh (RIOK2): 10%
- %Inh (RIOK3): 46%
- %Inh (RIPK1): 8%
- %Inh (RIPK2): 53%
- %Inh (RIPK4): 26%
- %Inh (RIPK5): 4%
- %Inh (ROCK1): 42%
- %Inh (ROCK2): 0%
- %Inh (ROS1): 4%
- %Inh [1]: 7%
- %Inh [2]: 3%
- %Inh [3]: 0%
- %Inh [4]: 0%
- %Inh [5]: 0%
- %Inh [6]: 0%
- %Inh [7]: 33%
- %Inh [8]: 24%
- %Inh [9]: 17%
- %Inh [10]: 11%

SMILES: Cc1ccc(-n2nc(C(C)(C)C)cc2NC(=O)Nc2ccc(OCCN3CCOCC3)c3ccccc23)cc1 [GW839464]
- %Inh (RIOK1): 54%
- %Inh (RIOK2): 0%
- %Inh (RIOK3): 8%
- %Inh (RIPK1): 29%
- %Inh (RIPK2): 0%
- %Inh (RIPK4): 0%
- %Inh (RIPK5): 0%
- %Inh (ROCK1): 0%
- %Inh (ROCK2): 0%
- %Inh (ROS1): 0%
- %Inh [1]: 23%
- %Inh [2]: 0%
- %Inh [3]: 2%
- %Inh [4]: 18%
- %Inh [5]: 100%
- %Inh [6]: 0%
- %Inh [7]: 0%
- %Inh [8]: 0%
- %Inh [9]: 54%
- %Inh [10]: 4%

SMILES: CC(C)Nc1cc(-c2ccc3c(N)n[nH]c3c2)nc(N)n1 [GSK2221681]
- %Inh (RIOK1): 94.1%
- %Inh (RIOK2): 19%
- %Inh (RIOK3): 66%
- %Inh (RIPK1): 0%
- %Inh (RIPK2): 0%
- %Inh (RIPK4): 66%
- %Inh (RIPK5): 0%
- %Inh (ROCK1): 7%
- %Inh (ROCK2): 41%
- %Inh (ROS1): 5%
- %Inh [1]: 0%
- %Inh [2]: 88%
- %Inh [3]: 0%
- %Inh [4]: 68%
- %Inh [5]: 28%
- %Inh [6]: 0%
- %Inh [7]: 8%
- %Inh [8]: 19%
- %Inh [9]: 18%
- %Inh [10]: 12%
